This is a sample that favours compounds with a hit; in the whole collection about 3% have one here.
Tb PYK inh = blocks Trypanosoma brucei pyruvate kinase. Potency, µM (titrated, usually from 76.8 µM), most hits filed as inhibitors. actives 0.12% (n = 410,000). Q57TT1. TbPYK enzyme, Kinase-Glo Plus ATP luminescence, 45 min; note: nearly all actives have a fitted effect of over 50% in size
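Enzyme and substrate buffer are dispensed first and compound is pin-transferred. ADP at 130 uM final then starts the reaction, which runs 45 min at room temperature. Detection reagent is added for 10 min before luminescence is imaged.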
LmPK inh = blocks Leishmania mexicana pyruvate kinase activity; actives 0.37% (n = 290,000); purified LmPK, Kinase-Glo ATP luminescence, 1 h; Potency, µM (titrated, usually from 57.5 µM), hits mostly inhibitors; Q27686
Target sequence (Q27686 whole entry, looked up): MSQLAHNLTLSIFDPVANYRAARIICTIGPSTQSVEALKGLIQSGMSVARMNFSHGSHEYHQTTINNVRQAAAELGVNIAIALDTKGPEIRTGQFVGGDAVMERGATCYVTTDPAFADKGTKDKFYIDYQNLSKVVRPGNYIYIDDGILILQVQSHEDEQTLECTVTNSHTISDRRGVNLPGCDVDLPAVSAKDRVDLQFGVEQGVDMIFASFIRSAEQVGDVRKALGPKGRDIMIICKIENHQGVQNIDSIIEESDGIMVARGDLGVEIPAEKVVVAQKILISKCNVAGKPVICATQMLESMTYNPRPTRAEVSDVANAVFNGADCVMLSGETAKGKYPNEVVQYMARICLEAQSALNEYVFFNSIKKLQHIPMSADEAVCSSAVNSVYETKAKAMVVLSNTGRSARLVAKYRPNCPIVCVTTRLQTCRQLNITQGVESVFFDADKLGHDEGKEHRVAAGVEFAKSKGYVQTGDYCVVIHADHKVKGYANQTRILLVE
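Pyruvate kinase activity monitored as ATP production (luciferase luminescence). Conditions: 0.1 nM enzyme, 0.5 mM PEP, 0.1 mM ADP, 1 h, RT; normalized against uninhibited and no-enzyme wells.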
Sm TGR inh = blocks Schistosoma mansoni thioredoxin glutathione reductase; actives 3% (n = 360,000); Q962Y6; Potency, µM (doses to about 114 µM), hits mostly inhibitors; purified TGR, DTNB reduction, TNB absorbance 405 nm; note: nearly all actives have a fitted effect of over 60% in size
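First, TGR (20 nM dispensed) and NADPH were mixed with compound. Second, a 15 min room-temperature incubation followed. Third, further NADPH and then DTNB were added to start the reaction. Finally, TNB absorbance was monitored kinetically.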
RE007 growth inh = less growth of the S. pombe RE007 Vpr strain; S. pombe RE007 Vpr strain, BacTiter-Glo ATP luminescence, 24 h; Potency, µM (highest dose often 92.2 µM), actives largely listed as inhibitors; actives 0.21% (n = 360,000); active = well fitted falling curve with a large enough effect; inconclusive = small, poorly fitted or top-dose-only effect; inactive = no such curve, though single readings can be large or run the other way; note: nearly all actives have a fitted effect of over 50% in size
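Fission yeast RE007 carrying one integrated HIV-1 vpr copy, seeded at OD 0.01 in PMG+AL medium with 23 nL pinned compound. Grown 24 h at 30 degrees; viability read by BacTiter-Glo luminescence after 5 min.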
A number is an active result; - = inactive; ? = inconclusive; . = not tested or not shown; [ ] = dose if it differs, or a comment. Unless noted, calls come from the whole dose curve; as a rule, active = well fitted curve in the direction sought with a large enough effect; inconclusive = small, poorly fitted or top-dose-only effect, or another doubt; inactive = no such curve, though single readings can be large; an effect the other way counts as inactive or inconclusive.

SMILES	Tb PYK inh	LmPK inh	Sm TGR inh	RE007 growth inh
CCCCNC(=O)CCn1c(=O)c2ccccc2n(Cc2ccccc2C#N)c1=O	-	.	-	.
S=C(NCc1cccnc1)Nc1ccc(Cl)cc1	-	-	40µM	-
CN(CCc1ccccn1)C(=O)Nc1ccc(Cl)cc1	-	-	-	-
Nc1nc(N)c(N=Nc2ccc(Cl)cc2)c(=O)[nH]1	-	-	-	-
Cc1cccc(-c2nc(Cn3c(SCc4cc(C)ccc4C)nc4ccncc43)c(C)o2)c1	-	.	79.4µM	.
S=c1[nH]nc(-c2ccc(Br)cc2)n1Cc1ccco1	5.6µM	22µM	-	-
Cn1c(=O)n(C)c2cc(NS(=O)(=O)c3ccc(C(C)(C)C)cc3)c(NCc3ccccc3)cc21	-	.	-	.
CCc1cc2c(=O)[nH]c(-c3ccccn3)nc2s1	-	-	-	31.6µM
COc1ccc(/C=C/c2cc(C(=O)O)c3ccccc3n2)cc1	-	11.2µM	-	?
Cc1cc(/C=C2\C(=O)NC(=O)N(c3ccc(F)cc3)C2=O)c(C)n1-c1cccc(C(=O)O)c1	-	-	?	-
Oc1c(CNc2ccccc2)cc(COCc2ccccc2)c2cccnc12	-	.	2.8µM	.
CCOP(=O)(Cc1ccc(C#N)o1)OCC	-	-	-	-
O=C(/C=C1\OCc2ccccc21)c1ccccc1	.	.	.	-
CC(C)CCC(CC(C)O)c1n[nH]c(=S)n1-c1ccccc1 (stereo not drawn)	4.47µM	10µM	-	-
CCN(CC(=O)NCc1cccs1)C(=O)c1ccc(C)o1	-	.	.	-
COc1ccccc1C(=O)Nc1cccc(OCc2cc(=O)n3ccccc3n2)c1	-	.	-	.
O=C(CN1CCN(Cc2ccccc2Cl)CC1)N/N=C/C=C/c1ccco1	-	-	20µM	?
CC(C)C1Nc2ccc(C(=O)O)cc2C2C=CCC21 (stereo not drawn)	?	-	20µM	-
COc1ccc(NC(=O)CC2C(=O)N(c3ccccc3)C(=O)N2Cc2ccco2)cc1 (stereo not drawn)	-	-	-	-
COCc1[nH]c(=S)c(C#N)cc1C(=O)OC	?	-	20µM	-
O=C(CSc1nc2ccccc2nc1Cc1ccccc1F)Nc1cccc(C(F)(F)F)c1	-	.	79.4µM	.
COC(=O)C1(C)CCCC2(C)c3cc(OC)ccc3C(=O)C(Br)C12 (stereo not drawn)	-	.	.	-
CC(=O)N(C)c1ccc(N=Cc2c(O)ccc3ccccc23)cc1	-	-	?	-
COc1cc(C(O)C(=O)O)ccc1O (stereo not drawn)	-	.	10µM	-[18.4 µM]
COC(=O)c1cc(N2C(=O)C3C(C2=O)C2(C)C=CC3(C)O2)ccc1Cl (stereo not drawn)	.	-	?	.
SMILES	Tb PYK inh	LmPK inh	Sm TGR inh	RE007 growth inh
CCCC1Nc2ccc(C(=O)O)cc2C2C=CCC12 (stereo not drawn)	-	-	39.8µM	-
O=c1c(C(c2ccc(Cl)cc2)c2c(O)nc3n(c2=O)CCS3)c(O)nc2n1CCS2	-	-	-	-
CC1=C(C)C(=O)N(c2ccccn2)C1=O	-	-	-	-
CCc1ccc(NC(=O)CC2C(=O)N(c3cccc(OC)c3)C(=O)N2Cc2ccco2)cc1 (stereo not drawn)	-	.	39.8µM	.
COc1ccccc1NC(=O)C1Cc2ccccc2CN1C(=O)c1ccco1 (stereo not drawn)	-	-	32µM	-
CCSc1ncnc2c1sc1nc(-c3ccco3)c3c(c12)CC(C)(C)OC3	.	-	?	.
COC(=O)c1ccc(Cl)cc1NC(=O)N1CCC(CN2CCC(C)CC2)CC1	-	.	-	.
Nc1nnc(-c2ccco2)s1	-	-	-	-
Cc1ccc(CNC(=O)C2(C)CCN2C(=O)Cc2ccc(C(C)(C)C)cc2)cc1 (stereo not drawn)	-	.	.	-[18.4 µM]
Cc1ccc(C)c(NC(=O)CN(C)S(=O)(=O)c2cccc3nsnc23)c1	-	.	-	.
Cc1ccccc1Nc1cc2ccccc2c(=O)[nH]1	-	-	3.16µM	-
Cc1cc2nc3c(=O)[nH]c(=O)nc-3n(C[C@H](O)[C@H](O)[C@H](O)COP(=O)(O)OP(=O)(O)OC[C@H]3O[C@@H](n4cnc5c(N)ncnc54)[C@H](O)[C@@H]3O)c2cc1C	-	.	.	.
O=C(Nc1ccc2oc(-c3cccnc3)nc2c1)c1ccc(-c2cccc(Cl)c2)o1	-	.	35µM	.
CC(C)C1=CC2=CC[C@@H]3[C@](C)(CCC[C@@]3(C)C(=O)O)[C@H]2CC1	-	.	.	.
CC(=O)N1CC(O)CC1C(=O)O (stereo not drawn)	-	.	.	.
Cc1cc(NC(=O)CSc2nnc(-c3ccc(Br)o3)n2Cc2ccccc2)no1	-	-	-	-
CCC(C(=O)Nc1nnc(-c2ccco2)s1)c1ccccc1 (stereo not drawn)	-	-	31.6µM	-
NN1C(=O)/C(=C2/Sc3ccccc3N2CCCS(=O)(=O)O)SC1=S	-	-	-	-
COc1ccc(-c2nc3cnc(N4CCNCC4)nc3n(C3CC3)c2=O)cc1	-	.	.	.
COc1ccc(CNC(=O)C2CCN(S(=O)(=O)N3CCCC3)CC2)c(OC)c1	-	-	-	-
Cc1ccc(CNC(=O)CN2C(=O)COc3ccc(S(=O)(=O)Nc4ccccc4)cc32)cc1	-	.	-	.
Cc1cccc(CSCc2ccc(C(=O)NCCc3ccccc3)o2)c1	-	.	-	.
O=C1CCCN1CCCNC(=S)Nc1ccc(Br)cc1Cl	-	-	14µM	-
O=C/C=C/c1c(-c2ccccc2)cc2oc3ccccc3cc1-2	-	-	20µM	-
Cc1nnc2c(N3CCN(c4ccccc4F)CC3)nc3ccc(C(=O)c4ccccc4)cc3n12	-[15.4 µM]	.	-	.
SMILES	Tb PYK inh	LmPK inh	Sm TGR inh	RE007 growth inh
CCOc1cccc2cc(C(=O)Oc3ccc(OC)cc3)c(=O)oc12	-	-	39.8µM	-
CC(=O)Nc1cccc(C(=O)/C=C/c2ccco2)c1	-	-	28.2µM	-
C/C(=N/NS(=O)(=O)c1ccccc1)c1c[nH]c2ccccc12	-	-	?	-
CCn1c(SCC(=O)NCc2ccco2)nnc1C1CCCC1	-	-	39.8µM	-
Cc1cc(/C=C2\C(=O)NC(=O)N(c3ccccc3F)C2=O)c(C)n1-c1cc(C(=O)O)cc(C(=O)O)c1	-	-	8.9µM	.
CCS(=O)(=O)c1oc(-c2ccc(F)cc2)nc1S(=O)(=O)c1ccccc1	-	.	0.708µM	.
CCn1nnnc1SCC(=O)NCc1ccco1	-	-	25µM	-
Cc1cc(C(=O)O)ccc1N=Cc1c(O)ccc2ccccc12	-	-	50.1µM	-
CC(=O)Nc1ccc(C(=O)/C=C/c2ccco2)cc1	-	-	8.91µM	-
O=c1[nH]c(C(F)(F)C(F)(F)C(F)(F)F)no1	-	.	.	-
O=C(Cn1sc2ccccc2c1=O)Nc1ccc(Br)cc1	7.94µM	.	.	-
Cc1ccc(-c2nnn(CC(=O)N(CC(=O)NCc3ccccc3)c3cccc(C)c3C)n2)o1	-	-	22.4µM	-

Bioassay records (PubChem BioAssay)
